# KB-V1 MDR tox = kills drug-selected multidrug resistant KB-V1 cells. KB-V1 MDR cells viability, CellTiter-Glo, 72 h. Potency, µM (doses to about 46.1 µM), usual class: cytotoxic. 3.4% of 400,000 active. AID 1347076; also: nearly all actives have a fitted effect of over 60% in size
#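 Compound-treated KB-V1 multidrug-resistant cells, 72 h, 37 degrees C; viability by CellTiter-Glo. Fitted qHTS curves give the values.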
# MCF10A rereplic = DNA re-replication induction in MCF 10a cells. Potency, µM (doses to about 46.1 µM), usual class: activators. 2.9% of 350,000 active. MCF 10A DNA re-replication, Hoechst nuclear intensity, 48 h; also: nearly all actives have a fitted effect of over 50% in size
# SW480 rereplic = inducers of DNA re-replication in SW480 colon cancer cells; SW480 DNA re-replication, Hoechst DNA content imaging, 48 h; Potency, µM (doses to about 46.1 µM), most hits filed as activators; 1.8% of 340,000 active; also: nearly all actives have a fitted effect of over 55% in size
#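 Treated cells incubate 48 hr (37 C, 5% CO2), are stained 40 min with Hoechst, and nuclear fluorescence is enumerated; a rise in nuclei with high DNA signal marks re-replication.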
# KCNH2 WT inh = blocks the wildtype human KCNH2 potassium channel; 0.37% of 340,000 active; activity change, % at 1.84 µM; U2OS, BacMam KCNH2, thallium flux FluxOr; hits give low values; AID 720551;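 active = maximum activity change below -70%; inconclusive = maximum activity change between -70% and -50%; inactive = maximum activity change above -50%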
#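 U2OS cells transduced with wild-type KCNH2 virus are loaded with FluxOr dye for 45 min, and thallium flux is measured in kinetic reads before and after stimulation buffer. Rate constants are normalized to DMSO controls.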
# KCNH2 3.1 block = blocks the human KCNH2 3.1 channel isoform | U2OS KCNH2 3.1, thallium flux FluxOr; hits give low values | activity change, % (tested at about 1.8 µM) | 0.95% of 340,000 active | AID 720553;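 active = maximum activity change below -70%; inconclusive = maximum activity change from -70% to -50%; inactive = maximum activity change above -50%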;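 also: thallium influx rate constant from kinetic fluorescence after stimulation buffer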
#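 Thallium flux read-out: FluxOr dye with Red40 quencher in HBSS/HEPES, 45 min at RT. Rate constants from kinetic reads were normalized to positive and negative DMSO controls. Cells: U2OS virally expressing the 3.1 isoform.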
# KB-3-1 tox = KB-3-1 parental cell cytotoxicity. KB-3-1 viability, CellTiter-Glo ATP luminescence, 72 h. Potency, µM (titrated, usually from 46.1 µM), most hits filed as cytotoxic. 1.4% of 400,000 active; also: nearly all actives have a fitted effect of over 60% in size
#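 KB-3-1 parental drug-naive adenocarcinoma cells in DMEM/10% FBS, incubated 72 h at 37 C with pin-transferred compounds across a concentration series. Viability by CellTiter-Glo luminescence; concentration-response curves fitted after normalization.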
# A number is an active result; . = inactive; ? = inconclusive; / = no result given; [ ] = dose if it differs, or a comment. In the library only some 7.6% were active in any assay of this set; here they are far more common. Unless noted, calls follow the shape of the dose curve; as a rule, active = well fitted curve in the direction sought with a large enough effect; inconclusive = small, poorly fitted or top-dose-only effect, or another doubt; inactive = no such curve, though single readings can be large; an effect the other way counts as inactive or inconclusive.
SMILES,KB-V1 MDR tox,MCF10A rereplic,SW480 rereplic,KCNH2 WT inh,KCNH2 3.1 block,KB-3-1 tox
COc1ccc(-c2csc(Nc3ccc(S(N)(=O)=O)cc3)n2)cc1,.,10µM,?,.,.,?
C/C(CC(=O)Nc1ccc(C)c(Cl)c1)=N\NC(=O)Cc1ccccc1,?,.,.,.,.,.
N#CC(=C1C=CC(=NO)C(Cl)=C1)c1ccccc1,?,/,/,/,/,6.51µM
Cc1ccc(NC(=O)c2ncn(CC(=O)NCc3ccc4[nH]ccc4c3)n2)cc1C,.,.,.,.,.,.
O=C(O)C1=C[C@@H](C2CC2)C[C@@H](OCCCCO)O1,.,.,.,.,.,.
COc1cccc(CNC(=O)C(=O)NCC(c2cccs2)S(=O)(=O)c2cccs2)c1 (stereo not given),.,/,/,/,/,.
Cc1nc2c(Cl)cccc2[nH]1,.,.,.,.,.,.
O=C(c1ccccc1)c1ccc(OCC(O)CN2CCN(Cc3ccccc3)CC2)cc1 (stereo not given),?,?,?,.,-85,?
CC1=NN2C(=N)/C(=C\c3cc(C)n(-c4cccc(C)c4)c3C)C(=O)N=C2S1,.,.,.,.,.,.
CC(=O)c1c(C)oc2c1cc(NS(=O)(=O)c1ccc(C(C)(C)C)cc1)c1ccccc12,.,/,/,/,/,.
O=[N+]([O-])c1cc(/C=N/O)ccc1N1CCCC1,?,.,.,.,.,?
O=C(NCCC1=CCCCC1)c1c(O)nc2sccn2c1=O,5.2µM,.,.,.,.,?
Cc1ccc(OCC(=O)c2c[nH]c3ccccc23)c([N+](=O)[O-])n1,.,?,.,.,.,.
O=C1NC(=O)C(=CC=Cc2ccccc2)S1,.,/,/,.,.,.
Cc1cccc(/C=N/NC(=O)c2cc(-c3cccnc3)nc3c2c(C)nn3-c2ccccc2)c1,14.6µM,?,.,.,.,.
O=C(CNC(=O)c1ccccc1F)N/N=C/c1cc(Br)ccc1OC(=O)/C=C/c1ccco1,16µM,?,6.5µM,?,?,?
COc1ccc(C2CC(O)(c3ccccc3)Oc3cc(OC)cc(OC)c32)cc1 (stereo not given),.,21µM,.,/,/,?
COc1ccc(/C=C2\N=C(C(C)(C)C)OC2=O)c(OC)c1,.,23µM,.,.,.,.
Cc1cccc(C)c1NC(=O)COC(=O)c1ccc2[nH]c3c(c2c1)CCCC3,.,18.4µM,?,.,.,.
Cn1c(SCC(=O)N/N=C/C=C/c2ccccc2[N+](=O)[O-])nc2ccccc21,.,.,.,.,.,.
CC(C)CNC1CS(=O)(=O)CC1O (stereo not given),.,.,.,.,.,.
N#CC1=C(N)NC(SCC(=O)O)=C(C#N)C12CCCC2,?,.,.,.,.,.
O=C(COC(=O)c1ccc(Cl)c(S(=O)(=O)N2CCOCC2)c1)Nc1ccc2[nH]c(=O)[nH]c2c1,.,.,.,.,.,.
COc1ccc(CNC(=O)C2Cc3c(-c4ccc5c(c4)OCO5)ccnc3O2)cc1OC (stereo not given),9.2µM,/,/,/,/,21µM
Cc1cc(C)n(CCCNC(=O)CCNS(=O)(=O)c2ccccc2C(F)(F)F)n1,.,.,.,.,.,.
SMILES,KB-V1 MDR tox,MCF10A rereplic,SW480 rereplic,KCNH2 WT inh,KCNH2 3.1 block,KB-3-1 tox
CCOC(=O)c1cc2c(ccc3nc(C)c(C)c32)[nH]c1C,.,14.6µM,8.2µM,.,.,.
CCOC(=O)CSC1=C(C#N)C(c2ccc3c(c2)OCO3)CC(=O)N1 (stereo not given),?,?,?,.,.,7.3µM
CCOC(=O)C(C)(C)N(Cc1ccc(C)cc1)S(=O)(=O)c1ccc(Cl)c([N+](=O)[O-])c1,.,12µM,?,.,.,.
CC(=O)c1cc(C)ccc1OC(=O)CCN1C(=O)C2C3c4ccccc4C(c4ccccc43)C2C1=O (stereo not given),.,.,.,.,-87.1,.
COc1cc(C(=O)Nc2ccc3c(c2)ncn3C)cc(OC)c1OC,?,3.7µM,?,.,.,?
COC(=O)C1=CN(c2ccccc2OC)C(N)=C(C#N)C1c1cccc([N+](=O)[O-])c1 (stereo not given),4.1µM,/,/,/,/,4.6µM
CCN(CC)C(=O)CCc1nnc(CCc2c[nH]c3ccccc23)o1,.,.,.,.,.,.
CCc1nn2c(=O)cc(COC(=O)c3ccc(SC)cc3OC)nc2s1,10µM,.,.,.,.,.
CCOC(=O)c1ccc(NC(=O)c2sc3nc(N4CCOCC4)c4c(c3c2N)CCCC4)cc1,.,2.1µM,?,.,.,.
O=C(O)c1ccc(N/N=C/c2ccc(-c3cc(Cl)ccc3Cl)o2)cc1,?,2.1µM,12µM,.,.,.
CCc1ccc(OCC(=O)NC(NC(=S)Nc2ccccc2C)C(Cl)(Cl)Cl)cc1 (stereo not given),?,18µM,.,.,.,?
CC(=O)c1c2c3c(c(Br)ccc3n(C)c1=O)C(=O)c1ccccc1-2,?,.,.,.,.,.
CC12CC(c3ccccc3O1)N(C(=O)c1ccco1)C(=S)N2c1ccccc1 (stereo not given),.,23.1µM,.,.,.,.
COc1ccc(-c2cc(=O)c3cc(O)ccc3o2)cc1,?,.,.,.,.,.
COc1ccc(C(=O)N/N=C/C(Br)=C/c2ccccc2)cc1,?,?,?,.,.,.
Cn1c(=O)c2c(nc(NCc3ccccc3)n2CCCc2ccccc2)n(C)c1=O,2.9µM,?,.,.,.,?
CC1(C)CC(N2CCCCC2)=CC(=[N+]2CCCCC2)C1,.,.,.,.,.,5.8µM
CN(C)Cc1ccccc1C(O)(c1ccccc1)c1ccccc1,.,.,.,.,.,.
O=C(Nc1ccc2ccccc2c1)Nc1nnc(-c2ccccc2F)s1,.,/,/,/,/,?
Cc1occc1C(=O)N/N=C/c1ccc2c(c1)OCO2,7.3µM,.,.,.,.,15µM
O=C(NC1CCCC1)c1cc(=O)[nH]c2ccccc12,.,.,.,.,.,.
COc1ccc(-c2csc(NC(=O)c3ccccc3F)n2)cc1,.,.,.,.,.,.
CCc1ccc2[nH]c3nc(SCC(=O)NNC(=O)c4ccc(C(C)(C)C)cc4)nnc3c2c1,.,2.31µM,5.8µM,.,.,?
CC(Oc1cccc(Cl)c1)C(=O)Nc1ccc(N2CCOCC2)cc1N1CCOCC1 (stereo not given),16µM,?,.[9.22 µM],.,.,.
CCCCCn1c(=O)c(C(=O)c2ccccc2)nc2ccccc21,12µM,.,.,-120,-78,?
